Assay outcomes (PubChem)
HP1b binding inh = inhibitors of HP1-beta chromodomain binding to methylated histone tails; P83916; AlphaScreen HP1-beta / biotin-H3K9me3 peptide binding; Potency, µM (highest dose often 114 µM), for the others: at the top dose activity change, negative = inhibition, hits mostly inhibitors; hit rate 0.56% among 390,000; AID 540317; further: nearly all actives have a fitted effect of over 70% in size
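AlphaScreen: HP1-beta (50 nM) preformed 30 min with biotin-H3(1-18)K9me3 peptide (50 nM) in PBS pH 7.4, 0.01% Tween-20. Compound added for 30 min at RT, then streptavidin donor/nickel chelate acceptor beads (10 ug/mL) for 30 min.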
BAZ2B block = blocks human BAZ2B | Potency, µM (top dose mostly 114 µM), without a hit: at the highest dose activity change, negative = inhibition, hits mostly inhibitors | AlphaScreen BAZ2B-H3K14Ac peptide displacement | hit rate 4.4% among 360,000; further: on the % scale 0 is the no-effect control and ±100 the full control effect; nearly all actives have a fitted effect of over 60% in size
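AlphaScreen luminescence quantifies BAZ2B engagement of H3K14Ac peptide; the protein and biotinylated peptide are both at 50 nM final, buffer PBS pH 7.4 with 0.01% Tween-20, all steps at room temperature.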
JMJD2A Tudor = inhibitors of human JMJD2A Tudor domain | O75164 | AlphaScreen JMJD2A-Tudor / H3K4me3 peptide binding | Potency, µM (doses to about 114 µM), without a hit: at the top dose activity change, negative = inhibition, usual class: inhibitors | hit rate 4.4% among 390,000; further: on the % scale 0 is the no-effect control and ±100 the full control effect; nearly all actives have a fitted effect of over 50% in size
G9a block = inhibitors of human histone lysine methyltransferase G9a; AID 504332; Potency, µM (series often up to 102 µM), for inactives: top-dose activity, negative = inhibition, most hits filed as inhibitors; Q96KQ7; hit rate 8.8% among 350,000; G9a H3K9 monomethylation, AlphaScreen, 2 h; further: on the % scale 0 is the no-effect control and ±100 the full control effect; nearly all actives have a fitted effect of over 75% in size
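AlphaScreen read-out: biotin-H3K9 peptide (500 nM) methylation by 20 nM enzyme with 20 uM SAM, 2 h at room temperature after 15 min compound preincubation; anti-monomethyl H3K9 antibody plus donor/acceptor beads, 10 min dark.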
L3MBTL1 block = blocks human L3MBTL1. Q9Y468. hit rate 0.66% among 230,000. AlphaScreen L3MBTL1–H3K9me1 peptide binding. Potency, µM (series often up to 57.1 µM), inactives show at the top dose activity, negative = inhibition, actives largely listed as inhibitors. AID 485360; further: on the % scale 0 is the no-effect control and ±100 the full control effect; nearly all actives have a fitted effect of over 60% in size
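AlphaScreen proximity signal between nickel-chelate acceptor and streptavidin donor beads (final 10 ug/mL) reports binding of 50 nM L3MBTL1 to 75 nM biotin-H3 K9me1 peptide; complex incubated with compounds 30 min at room temperature; cefsulodin titration as control.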
* hit, by the source's call; ? = inconclusive; nt = no result given; [ ] = dose if it differs, or a comment. This is a sample that favours compounds with a hit; in the whole collection about 11% have one here. The call rests on the fitted dose curve; in most records, active means well fitted inhibition curve with a large enough effect; inconclusive means small, poorly fitted or top-dose-only effect; inactive means no such curve, though single readings can be large or run the other way. Potency means the concentration at half of the fitted maximal effect.

SMILES	HP1b binding inh	BAZ2B block	JMJD2A Tudor	G9a block	L3MBTL1 block
Nc1c(C(=O)Nc2ccccc2Cl)nnn1Cc1cccc(Cl)c1	21%	-13%	-11%	-7%[59 µM]	nt
COc1ccc(CCNC(=O)c2cccc(S(=O)(=O)N3CCc4ccccc4C3)c2)cc1	23%	8%	-12%	3%[12.7 µM]	2%
O=C(O)[C@@H]1[C@H]2C[C@H]3c4[nH]c5ccccc5c4CCN3C[C@@H]2CC[C@@H]1O	-36%	?	56µM*	?	-5%
Cc1ccc(C)c(OCCCC(=O)Nc2ccccc2C(N)=O)c1	26%	7%	-22%	50µM*	-10%
CCSc1ccccc1C(=O)NCCCn1ccnc1	29%	3%	-31%	20µM*	0%
O=[N+]([O-])c1cc(-c2nc(-c3ccccc3)no2)ccc1NCc1cccnc1	11%	?	-28%	-26%[59 µM]	nt
CCCCN(c1ccccc1)S(=O)(=O)c1cccc2cccnc12	66%	-6%	19%	nt	nt
CC1=C(C(=O)Nc2ccccc2)C(c2ccncc2)C(C#N)=C(SCC(=O)NC2CC2)N1 (configuration not stated)	65%	0%	-9%	28µM*	2%
COc1ccc(C(=O)c2ccccc2)c(O)c1	68%	123%	11%	5%[12.7 µM]	16%
O=C(CCCCn1cnc2c(=S)nc[nH]c21)Nc1ccc(C(=O)O)c(O)c1	71µM*	nt	2.8µM*	nt	nt
CCC(=O)OCCNc1cc(Sc2nc3ccccc3[nH]2)c2nonc2c1[N+](=O)[O-]	?	-34%	79µM*	8.9µM*	-1%
COc1ccc(/C=C2/NC(=O)CNC2=O)cc1	27%	?	-10%	?	nt
Cn1c2c(c(=O)n(C)c1=O)C(c1ccccc1F)C(C#N)=C(N)O2 (configuration not stated)	54%	-6%	-13%	16µM*	1%
CCOc1ccc(CCNC(=O)CCCn2nc(C)c3sc4ccccc4c3c2=O)cc1	0%	-13%	-7%	-31%[59 µM]	nt
CN1CCN(C2=CC3=CC(=C(C#N)C#N)CCC3CC2)CC1 (configuration not stated)	1%	?	-21%	?	nt
Cc1c(C(=O)N(Cc2ccncc2)CC2CCCO2)oc2c(F)cccc12 (configuration not stated)	28%	-9%	-21%	nt	nt
Cc1ccc(C(=O)N/N=C/c2cc(Br)ccc2O)cn1	12%	7.9µM*	56µM*	67%[0.501 µM]	-3%[2.29 µM]
CCCc1cc(-c2[nH]ncc2-c2ccc3c(c2)OCCCO3)c(O)cc1O	-20%	?	40µM*	-19%[12.7 µM]	-24%
COc1ccc(CNC(=O)CCc2c(C)nn(-c3ccc(N4CCCCC4)nn3)c2C)c(OC)c1	-8%	-31%	89µM*	16%[59 µM]	nt
O=[N+]([O-])c1cccc(CN2CCC(Cc3ccccc3)CC2)c1	?	50µM*	1.6µM*	35µM*	-8%
CCCN1C(=O)/C(=N\OCC(=O)NCC(F)(F)F)c2ccccc21	25%	-3%	2%	-15%[59 µM]	2%
O=C(COC(=O)c1cccnc1Cl)NCCCc1ccccc1	28%	12%	-12%	17%[2.33 µM]	5%
c1ccc(N2CCN(Cc3ccc4c(c3)OCO4)CC2)nc1	?	nt	28µM*	nt	nt
Cc1ccsc1C1C=C(c2cccc(Br)c2)Nc2ncnn21 (configuration not stated)	61%	20%	-13%	10µM*	6%
Cc1oc(-c2ccccc2)nc1C(=O)O	23%	-15%	-7%	nt	15%
SMILES	HP1b binding inh	BAZ2B block	JMJD2A Tudor	G9a block	L3MBTL1 block
O=C(O)C1Cc2ccccc2CN1C(=O)CCl (configuration not stated)	14%	nt	?	8.9µM*	-12%
COCC(C)NC(=O)CSc1nc2ccccc2n1CCc1ccccc1 (configuration not stated)	28%	35%	-3%	71µM*	31%
COCCn1c(=O)c(-c2ccc(OC)cc2)nc2cnc(N3CCN(C)CC3)nc21	nt	nt	nt	8%[0.501 µM]	nt
CS(=O)(=O)N1CCN(c2ccccc2NC(=O)c2ccc(-c3ccc(Cl)cc3Cl)o2)CC1	24%	40%	-19%	-50%[12.7 µM]	-5%
CCOC(=O)c1cccc(NC(=O)Cn2nc(C)n3cccc3c2=O)c1	17%[57 µM]	-17%	8%	11%[59 µM]	nt
OCCNCc1ccc(-c2ccccc2)cc1	24%	7%	-27%	-11%[59 µM]	9%
COc1ccc(-c2cnc(SCC(=O)Nc3cc(C)on3)n2Cc2ccco2)cc1	?	45µM*	50µM*	?	-20%
COc1cc2c(cc1OC)C(c1cccs1)N(C(=O)c1cccc(S(=O)(=O)N(C)C)c1)CC2 (configuration not stated)	4%	-29%	?	50µM*	-4%
N#CCCN/N=C(/Cc1nc2ccccc2[nH]1)c1ccc(Cl)cc1	nt	-6%	nt	?	nt
COc1ccc(OC)c(CNC(=O)c2cc(S(=O)(=O)N3CCC(C)CC3)cn2C)c1	9%[57 µM]	?	-29%	9%[59 µM]	nt
CCc1ccccc1NC(=S)N(Cc1ccc(OC)cc1)CC1CCC(C(=O)O)CC1 (configuration not stated)	43%	9%	-1%	-2%	nt
O=C(c1cccs1)[C@@H]1[C@@H]2C(=O)N(Cc3ccc4c(c3)OCO4)C(=O)[C@@H]2C2c3ccccc3C=CN21 (some centres not stated)	nt	-34%	nt	?	-4%
c1coc(-c2nc(-c3ccco3)c(-c3ccco3)nc2-c2ccco2)c1	?	28µM*	7.9µM*	11µM*	10µM*
Nn1c(SC/C=C/c2ccccc2)nnc1-c1cccnc1	10%	2%	-17%	-71%[12.7 µM]	nt
Cc1nc2c(nnn2Cc2ccccc2)c(=O)[nH]1	?	nt	8.9µM*	?	nt
CCOC(=O)C1CCCN(CCC(=O)Nc2ccccc2C)C1 (configuration not stated)	32%	-11%	-4%	33%[0.501 µM]	61%
O=C(Nc1ccc2nc(SCC(=O)N3CCOCC3)sc2c1)c1ccccc1Cl	30%	-14%	-10%	1%[59 µM]	nt
O=C(Nc1cccc(S(=O)(=O)NC2=NCCC2)c1)c1ccc(OC(F)F)cc1	31%	-3%	-13%	?	-1%
CS(=O)(=O)c1nc(-c2ccccc2)c(-c2ccccc2)[nH]1	3%	?	-6%	45µM*	-1%
O=C(Nc1ccc(NS(=O)(=O)c2ccccc2)c(Cl)c1)c1ccccc1	29%[57 µM]	nt	-11%	nt	nt
CCc1ccc(NC(=O)Cn2c(=O)oc3cc(S(=O)(=O)N4CCCCCC4)ccc32)cc1	7%	-16%	-31%	3%[59 µM]	nt
O=C(Nc1ccc(Cl)c(Cl)c1)c1ccc(Cl)c(Cl)c1	31%	-13%	-9%	20%	20%
O=C(CSc1nc2c(c(=O)n1-c1ccccc1)SCC2)N1CCN(c2ccccc2)CC1	3%	-7%	?	45µM*	-2%
Cc1ccc(NC(=O)N(Cc2c[nH]c3ccccc23)C2CCCCCC2)cc1C	-1%	nt	?	-34%[59 µM]	nt
O=C(Nc1ccc(C(F)(F)F)cc1)c1ccccc1-n1cnnn1	40%	-2%	-9%	8%[59 µM]	4%
Cn1c(=O)c2c(nc3n2CC(O)CN3c2ccc(O)cc2)n(C)c1=O (configuration not stated)	15%	-2%	-24%	79µM*	-5%
